Assay results published in ChEMBL document CHEMBL4513216, “Probing the Open Global Health Chemical Diversity Library for Multistage-Active Starting Points for Next-Generation Antimalarials” (ACS Infect Dis, 2020).
Hit rate of the full screen: of about 69,000 compounds, about 8,600 (12%) showed an effect of 50% or more. What follows is part of a selection rich in strong results, with near analogues and random picks from the rest.

Tested on: Plasmodium berghei
Assay: Screen against P. berghei liver stage (PbLuc), transformed with Luciferase, at 10uM
Format: functional, HepG2
Conditions: tested at 10 uM

Structure (SMILES) | INHIBITION
CN1CCC2(Cc3ccccc3CN(C(=O)c3ccc(Cl)cc3)C2)C1 (configuration not stated) | -17.2%
CC(=O)N1CCN(C(=O)CN(C)c2ccc(Cl)cn2)CC1 | 25%
CC(C)COCC(NC(=O)c1cnccn1)c1ccco1 (configuration not stated) | -26.6%
CCCn1nc2c(cc1=O)CN(Cc1nc(-c3ccoc3)no1)CC2 | 61.1%
O=C(O)[C@@H]1OCC(=O)N(Cc2cccc(Cl)c2)[C@@H]1c1ccccc1 | -25.3%
Cc1nn(C)c2cn(CC(=O)N3CCN(c4ccccn4)CC3)nc12 | 30%
CC(c1ccc2c(c1)OCO2)n1cc2nc(N(C)C)[nH]cc-2c1=O (configuration not stated) | 39.3%
O=C1CCC[C@]2(CN(S(=O)(=O)N3CCCCC3)C[C@H]2c2cccnc2)N1 | 17.4%
Clc1ccccc1C1(c2ccnc(-c3ncccn3)n2)CCNCC1 | 33.5%
COCCN(Cc1ccc(F)cc1Cl)C(=O)c1csnn1 | 39.5%
Cc1cnn(CC(=O)NCC2(O)CCCc3ccccc32)c1 (configuration not stated) | 80.5%
CC(C)N1CC(C(=O)NCc2ccc(S(=O)(=O)N(C)C)cc2)CC1=O (configuration not stated) | 6%
Cc1ccc(N2CCC(C(O)Cc3ccccc3)CC2)nn1 (configuration not stated) | -2.97%
O=C(C[C@@H]1COC[C@H]2CN(C3CCCC3)C[C@@H]12)NCc1cccnc1 | 20.6%
CCSc1ccc(C(=O)N2CC[C@](O)(CC)[C@H](O)C2)s1 | 53.9%
CN(C)CCNc1c(-c2ccccc2)c(=O)c1=O | -20.1%
COCCN1CCC2(CCN(c3ncccn3)CC2)C1=O | 34.6%
O=S(=O)(CCCN1CCc2c(ncn2C2CC2)C1)c1ccccc1 | -27.5%
CC(C)c1nn(C)c(N(C)C)c1CNCc1cccc2cccnc12 | 19.283%
COC1CCN(C(=O)CCn2cccn2)CC1 | -9.85%
CN(C)C(=O)C1OC2(CCN(c3ncc(F)cn3)CC2)c2ccccc21 (configuration not stated) | 49.3%
COCC(O)CNC(=O)Nc1c(F)cc(F)cc1-c1ccccc1 (configuration not stated) | 1.19%
CCc1nccn1C1CCCN(C(=O)c2ccc(N(C)C)nn2)C1 (configuration not stated) | 45.65%

Structure (SMILES) | INHIBITION
Cc1nc(CN2CCOC(Cn3cncn3)C2)nc2ccccc12 (configuration not stated) | 21.1%
CC1(C)CN(C(=O)CC2CCC2)C[C@]1(C)O | 47.4%
CC1(C)CN(CCC(=O)NCc2cccc(Cl)c2)CC[C@]1(C)O | 24.2%
CN(C)CCN1CC(C(=O)N(C)Cc2cc3cc(F)ccc3[nH]2)CC1=O (configuration not stated) | 52.2%
O=C1[C@H]2CN(Cc3ccccc3)C[C@H]2CN1CCN1CCCC1 | -55.3%
CN(C)S(=O)(=O)N1C[C@H]2CCC[C@@]2(COc2cccnc2)C1 | -16.9%
Cc1nn(C)c2nc(N3CCC(C(O)Cc4ccccc4)CC3)sc12 (configuration not stated) | 75.1%
CCN(CC1CCOC1)C(=O)c1cc(OC)c2c(c1)OCCO2 (configuration not stated) | 30.9%
O=C(NCCCn1ccnc1)N1CCCC1c1ccsc1 (configuration not stated) | 28.4%
CCN(Cc1noc(CC(C)C)n1)Cc1cc2ccc(F)cc2[nH]c1=O | -7.65%
N#Cc1ncn(CCC(=O)Nc2ccccc2F)n1 | -3.77%
COc1ccc(C(=O)N2CCC3(CC2)c2ccccc2[C@@H](N)[C@@H]3O)cc1 | 66.55%
CNC(C)Cc1ccccc1Sc1ccc(O)cc1 (configuration not stated) | -2.39%
CN1CCN(C(=O)c2cc3sccc3n2Cc2ccc(Cl)cc2)CC1 | 13.9%
CCc1nc(CN2CCCC(NCc3cc(C)no3)C2)no1 (configuration not stated) | 29.5%
CSCCC1c2nc[nH]c2CCN1Cc1ccccc1C(F)(F)F (configuration not stated) | 69.1%
CCc1nc(C2CCCN(c3ncccn3)C2)no1 (configuration not stated) | -113%
O=C(c1ccccc1F)N1CCN(c2ccc(-n3cccc3)nn2)CC1 | 55.9%
CCn1nc2c(cc1=O)CN(CC(=O)N(C)c1nccs1)CC2 | 50.7%
O=C(CSCC1CC1)N1CCc2[nH]nc(COc3ccccc3)c2C1 | 11.9%
COc1ccc(CNCC(C)Oc2ccccn2)cc1 (configuration not stated) | -30.8%
Cc1ccc(C(=O)N2CCO[C@H]3[C@@H](OCc4ccccn4)CC[C@@H]32)o1 | 3.47%
COc1cccc(CNC(=O)c2cccnc2SC(C)C)c1 | 7.27%

Structure (SMILES) | INHIBITION
Cc1oncc1C(=O)N[C@@H]1CN(Cc2ccoc2)C[C@@H]2CCCO[C@@H]21 | 43%
COCC1CCN(C(=O)c2cc(O)nc(CC(C)C)c2)CC1 | 51.1%
CC(=O)N1CCCN(C(=O)c2cnc(OC(C)C)c(Cl)c2)CC1 | 51.1%
O=S(=O)(c1cccs1)N1CCCC2(COCCN(c3cccnc3)C2)C1 (configuration not stated) | 82.3%
COc1ccc(COCC(=O)NC2CCc3nc(C)cn3C2)cc1 (configuration not stated) | 21.7%
Cc1noc(C)c1C(=O)NCCSCc1cccs1 | 29.5%
CCOCC(O)CN1CCN(C(=O)C(C)(C)CC)CC1 (configuration not stated) | 24%
Cc1nc2ccccn2c1CN1C[C@@H](CN(C)C)[C@@H](CO)C1 | 45.3%
O=C1NC2(CCN(C(=O)c3ccnnc3)CC2)CC1c1ccccc1 (configuration not stated) | -16.9%
Cn1ccc2c(C(=O)NCCCN3CCCC3)cccc21 | 55.9%
COc1ccccc1-c1ccc(C(=O)N2C[C@@H]3CC[C@H]2CN(C)C3)cc1 | 58.3%
NC(=O)NC(=O)CCSc1ccccc1Cl | 55.9%
Cc1noc(C)c1CN1C[C@@H](OCc2ccccn2)[C@H]2OCCC[C@H]21 | -14.4%
CCC(C#N)NC(=O)c1cc(Br)c2c(c1)OCCO2 (configuration not stated) | -36.1%
CN(C)[C@@H]1CCN(S(=O)(=O)C2CC2)[C@H]1Cc1ccccc1 | 27.5%
Cc1cnn(C2CN(CC(O)c3ccccc3)C2)c1 (configuration not stated) | 29%
COCc1nc(CN2C(=O)OC[C@@H]2C(C)C)no1 | 27.6%
COCCN1CC2(CCN(C(=O)c3ccno3)CC2)c2ccccc21 | -14.7%
C[C@@H](O)CNC(=O)c1nc(CC(=O)Nc2cccc(C(F)(F)F)c2)no1 | 29.9%
COc1cc(N2CCCC(c3nccn3Cc3cccnc3)C2)ncn1 (configuration not stated) | 2.69%
O=C(CN1C=Nc2ccccc2S1(=O)=O)NCC1CC1 | 29.2%
